Assay in all cases: NCI-60 one-dose screen, 48 h (100 = growth as untreated, 0 = no growth, -100 = all killed)
Common to all, as to conditions: 10 µM unless noted

Experiment [1] has as its system NCI-H23 lung.
Experiment [2] has as its system NCI-H226 lung.
Experiment [3] deals with NCI-H322M lung.
Experiment [4] has as its system HOP-62 NSCLC.
Experiment [5] relates to NCI-H460 lung.
The test system of experiment [6] is HOP-92 NSCLC.
Experiment [7] concerns NCI-H522 lung.
In experiment [8] the test system is A549/ATCC NSCLC.
The test system of experiment [9] is 786-0 renal.
Experiment [10] has as its system COLO 205 colon.
For experiment [11], the system named is DU-145 prostate.
Experiment [12] deals with K-562 leukemia.
For experiment [13], the system named is MALME-3M melanoma.
In experiment [14] the test system is MDA-MB-231 breast.
Experiment [15] has as its system RXF 393 renal.
Experiment [16] has as its system SF-268 CNS.
Experiment [17] relates to SF-295 CNS.
The subject of experiment [18] is SF-539 CNS.
In experiment [19] the test system is UACC-257 melanoma.
Experiment [20] has as its system M14 melanoma.

Compounds without any hit were thinned out: in the full panel of roughly 83,000, 20% have a hit.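 Negative percent growth values reflect cell death: -40 means 40% of the cells present at the start died, and -100 means all died.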 A number with no mark means an inactive call. Calls of active or inactive are those of the source. Rule for the calls: active = growth percent below 10; inactive = the rest.

As to `C1Cc2onc(-c3noc4c3CCC4)c2C1`, the growth was 105% in experiment [1]; 120% in [2]; 103% in experiment [3]; 103% in experiment [4]; 137% in [5]; 108% in experiment [6]. For the same compound, the growth in experiment [7] was 96.5%; in experiment [8], 104%; in [9], 106%; in experiment [10] it was 115%; in [11] it was 115%; in experiment [12], 109%. The growth in [13] was 108%; in [14], 116%; in experiment [15] it was 134%; in [16] it was 110%; in experiment [17], 104%; in experiment [18] it was 108%. In addition, the growth in [19] and in experiment [20] was 110% each time.
On to `Cc1ccc(C)c2c1CCC2=O`, for which the growth in experiment [1] is 95.4%; in experiment [2] it was 91.4%; in [3] it was 101%; in [4], 93.2%; in [5], 97.4%; in experiment [6], 94.7%. Besides, the growth in [7] was 96.7%; in experiment [8], 114%; in experiment [9], 99.6%; in [10] it was 114%; in [11], 102%; in experiment [12], 133%. In addition, the growth was 103% in experiment [13]; 117% in experiment [14]; 87.9% in experiment [15]; 96.8% in experiment [16]; 91.6% in experiment [17]; 95.6% in experiment [18]. Further, the growth was 107% in experiment [19] and 95.7% in experiment [20].
Turning to `CC(=O)c1cccs1`, the growth was 93.8% in experiment [1]; 98.8% in experiment [2]; 97.7% in experiment [3]; 83.8% in [4]; 104% in experiment [5]; 90.8% in [6]. The growth in experiment [7] was 89.3%; in experiment [8], 92%; in [9], 95.1%; in experiment [10], 116%; in [11], 109%; in experiment [12] it was 108%. Further, the growth in experiment [13] is 115%; in [14], 101%; in experiment [15] it was 96.6%; in experiment [16], 103%; in [17] it was 97.3%; in experiment [18], 95.6%. For the same compound, the growth in experiment [19] was 96.3%; in [20], 102%.
For the compound `CC(=O)Nc1ccc(C(=O)c2ccc(S(=O)(=O)Nc3ccccc3)cc2)cc1`, the growth in experiment [1] is 231%; in experiment [2] it was 102%; in experiment [3], 73.2%; in experiment [4], 100%; in experiment [5], 97.8%; in experiment [6], 74.2%. For the same compound, the growth in [7] was 84.4%; in experiment [8] it was 81.3%; in experiment [9], 156%; in [10], 92.4%; in experiment [11], 117%; in [12] it was 112%. In addition, the growth is 99.5% in experiment [13]; 88.1% in experiment [14]; 100% in [15]; 104% in [16]; 109% in [17]; 94.7% in experiment [18]. For the same compound, the figures for the growth in experiment [19] and in [20] were 69.6% and 91.8%, respectively.
Turning to `CC(C)N(CCCC#N)C(C)C`, the growth in experiment [1] was 104%; in [2] it was 114%; in [3] it was 104%; in [4] it was 98.6%; in [5] it was 105%; in [6], 85.8%. The growth in experiment [7] is 108%; in experiment [8], 93.9%; in experiment [9], 100%; in experiment [10], 110%; in experiment [11], 107%; in [12], 104%. In addition, the growth was 109% in [13]; 102% in experiment [14]; 103% in experiment [15]; 103% in experiment [16]; 100% in experiment [17]; 97.9% in experiment [18]. Also, the growth in [19] is 89.2%; in experiment [20], 107%.
Turning to `COc1ccc2c(Cl)cc(NC(=O)Nc3c(C)cccc3C)nc2c1`, the growth in experiment [1] was 96.9%; in experiment [2], 4.58% (active); in experiment [3] it was 54%; in [4], 6.88% (active); in [5], 31.4%; in [6], 41.3%. Besides, the growth is 78.1% in experiment [7]; 43.3% in [8]; 21% in [9]; 58.7% in experiment [10]; 82.6% in experiment [11]; 72.6% in [12]. Besides, the growth in [13] was -1.2% (active); in experiment [14] it was 62.7%; in experiment [15] it was 36.3%; in experiment [16], 81.1%; in experiment [17], 0.445% (active); in experiment [18], 90.1%. Also, the growth is 76.8% in experiment [19] and 85.6% in [20].
Take `Cc1ccc(OC(=O)c2ccccc2)cc1`: the growth was 114% in experiment [1]; 100% in experiment [2]; 123% in experiment [3]; 97.7% in [4]; 106% in [5]; 130% in experiment [6]. For the same compound, the growth is 91.8% in [7]; 98.7% in experiment [8]; 112% in experiment [9]; 96.1% in experiment [10]; 114% in experiment [11]; 101% in experiment [12]. For the same compound, the growth in experiment [13] is 123%; in experiment [14], 126%; in experiment [15] it was 107%; in [16], 108%; in [17], 117%; in experiment [18], 106%. For the same compound, the figures for the growth in experiment [19] and in [20] were 94.3% and 113%, respectively.
Turning to `NC(CO)(CO)c1ccccc1`, the growth in experiment [1] was 99.1%; in [2], 96.6%; in experiment [3], 101%; in experiment [4], 100%; in experiment [5], 99.1%; in [6], 88.1%. In addition, the growth in [7] is 95.3%; in experiment [8], 100%; in experiment [9], 106%; in experiment [10] it was 103%; in experiment [11], 101%; in experiment [12], 111%. Further, the growth in experiment [13] is 105%; in experiment [14], 111%; in experiment [15] it was 101%; in experiment [16] it was 97.6%; in experiment [17], 104%; in experiment [18], 104%. The figures for the growth in experiment [19] and in experiment [20] were 96.5% and 94.9%, respectively.

The values are drawn from PubChem BioAssay (NCI).
